High-throughput results from PubChem BioAssay.
Sampled rows, rich in hits. Any-hit rate of the full collection: about 7.8%.
VACV mCherry inh = inhibitors of vaccinia virus infection (mCherry reporter signal) | AID 720579 | Potency, µM (top dose mostly 36.5 µM), for inactives: top-dose activity change, negative = inhibition, most hits filed as inhibitors | 310,000 compounds, 0.63% hits | Vaccinia virus mCherry reporter infection, fluorescence; calls by dose curve; tested in A549 cells; further: potency means the concentration at half of the fitted maximal effect; nearly all actives have a fitted effect of over 35% in size
VACV Venus inh = inhibitors of vaccinia virus (Venus reporter) | 330,000 compounds, 0.46% hits | Vaccinia virus Venus reporter expression, fluorescence | Potency, µM (titrated, usually from 36.5 µM), for inactives: top-dose activity change, negative = inhibition, actives largely listed as inhibitors; calls by dose curve; tested in A549 cells; further: potency means the concentration at half of the fitted maximal effect; nearly all actives have a fitted effect of over 30% in size
HCMV inh = human cytomegalovirus inhibition | HFF cells, HCMV-luciferase reporter, 72 h; stronger effect = lower value | activity change, negative = inhibition, % at 57.5 µM | 410,000 compounds, 4.5% hits | AID 1259415; in the data active means activity change below about -60%; inconclusive means no clear call, values can overlap the other calls; inactive means above about -39%
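Two compound doses tested in HFFs infected with HCMV-luciferase, MOI 1 PFU/cell, 72 h at 37C. Lysate luminescence read with OneGlo; data normalized against buffer-only and 10uM Salinomycin inhibitor controls.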
LASV entry inh = blocks Lassa virus binding to or entry into cells. Lassa virus pseudotype entry inhibition, cell reporter. Potency, µM (doses to about 37.9 µM), for the others: top-dose activity change, negative = inhibition, most hits filed as inhibitors. 300,000 compounds, 1.2% hits; calls by dose curve; tested in HEK293 cells; further: potency means the concentration at half of the fitted maximal effect; nearly all actives have a fitted effect of over 50% in size
Marburg entry inh = Marburg virus entry inhibition | Marburg virus pseudotyped entry inhibition, cell reporter | Potency, µM (highest dose often 37.8 µM), for inactives: at the top dose activity change, negative = inhibition, usual class: inhibitors | 300,000 compounds, 1.8% hits | AID 540276; calls by dose curve; tested in HEK293 cells; further: potency means the concentration at half of the fitted maximal effect
HCV inh = inhibitors of hepatitis C virus infection; Huh7.5.1 HCVcc-Cre infection, luciferase reporter, 44 h; Potency, µM (doses to about 41.8 µM), for inactives: top-dose activity change, negative = inhibition, hits mostly inhibitors; 340,000 compounds, 3.4% hits; AID 651820; active means well fitted inhibition curve with a large enough effect; inconclusive means small, poorly fitted or top-dose-only effect, or another doubt; inactive means no such curve, though single readings can be large or run the other way; further: potency means the concentration at half of the fitted maximal effect
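Infectious HCV cell culture screen: compound-treated cells (1,000/well, pre-plated 4 h) are infected with HCVcc-Cre at roughly 0.5 moi and grown 44 h. Infection is quantified by luciferase signal after 15 min substrate incubation at room temperature.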
Starred values were filed as active, the others as inactive; i = inactive; ? = inconclusive; / = no result shown; [ ] = remark or other dose. On the % scale 0 is the no-effect control and ±100 the full control effect.

SMILES	VACV mCherry inh	VACV Venus inh	HCMV inh	LASV entry inh	Marburg entry inh	HCV inh
Cc1cccc(OCC(=O)Nc2cc(S(=O)(=O)N3CCOCC3)ccc2N2CCCC2)c1C	-24%	-20%	-28	-22%	-18%	?
Cc1ccc(NC(=O)C2CCN(c3ncnc4c3nc3n4CCCCC3)CC2)nc1	/	/	-91*	/	/	13µM*
Cc1ccc(-n2ncc3c(N4CCCCCC4)ncnc32)cc1C	11%	7%	-98*	22%[46.1 µM]	/	/
Nc1nc2c(ncn2COC(CO)CO)c(=O)[nH]1	9%	-10%	-81*	-29%	?	2%[8.37 µM]
CCn1c2ccccc2c2cc(NC(=O)COC(=O)c3ccc(NC(=O)CC#N)cc3)ccc21	?	?	-8	?	0%	?
COc1ccccc1NS(=O)(=O)c1cc(NC(=S)Nc2cc(C)cc(C)c2)ccc1Cl	-28%	-15%	-82*	-21%	?	?
Cc1cc2c(cc1C)CSC(c1c(O)ccc3ccccc13)SC2	-21%	?	-74*	?	?	?
CCN1CCn2c3c(c4cc(Cl)ccc42)CCCC31 (configuration not stated)	-28%	-15%	38	14%	?	?
COc1ccccc1Oc1nc(-c2ccccc2)cc(C)c1S(C)(=O)=O	/	-16%	-13	-18%	?	?
CN(C)c1ccc(/C=C(\C#N)c2ccccn2)cc1	-28%	-9%	-84*	1.4µM*	1.2µM*	?
COC(=O)C1CCCCN1Cc1ccc2c(c1)CN(C1CCSCC1)CCO2 (configuration not stated)	-6%	-6%	/	/	/	/
CCc1ccc(S(=O)(=O)NCCc2csc(-c3ccccc3)n2)s1	?	-16%	-63*	10%	?	?
COc1ccc(Cn2c(SCC(=O)NCc3ccco3)nc3ccsc3c2=O)cc1	/	/	19	-4%	?	2.5µM*
CCC1CCCCN1S(=O)(=O)c1ccc(C(=O)Nc2nnc(-c3ccccc3Cl)o2)cc1 (configuration not stated)	?	-26%	/	?	?	?
Cn1c(=O)c2c(nc(NCCCO)n2Cc2cccc(Br)c2)n(C)c1=O	/	/	9	-15%	-15%	-20%
O=C(Nc1nc(-c2ccccn2)cs1)c1ccc(F)c(S(=O)(=O)N2CCOCC2)c1	/	/	-97*	/	/	3.5µM*
COc1nc(-c2ccccc2)ncc1S(=O)(=O)c1ccccc1	/	/	14	-18%	-3%	?
CC(C)CCNC(=O)C(c1ccc(O)cc1)N(Cc1cccs1)C(=O)C1COc2ccccc2O1 (configuration not stated)	11µM*	28µM*	-94*	16µM*	?	13µM*
Cc1ccc(NC(=O)c2cccs2)cc1[N+](=O)[O-]	-14%	-16%	14	-10%	-13%[46.1 µM]	7.9µM*
CCc1ccc2oc(-c3cc(NC(=O)COc4ccc(C)cc4)ccc3O)nc2c1	-17%	?	/	/	/	/
COc1cccc(CNC(=O)c2c(OC)cc(=O)n3c2CCN(C(=O)c2ccccc2Cl)CC3)c1	i	-8%	/	/	/	/
C/C(=N\NC(=O)c1ccccc1-n1cccc1)c1ccccn1	?	?	-99*	/	/	/
C=C[C@@H]1c2cccc(C)c2N(S(=O)(=O)c2ccc(C)cc2)[C@H](c2ccc(OC(C)=O)cc2)C1(C#N)C#N	-11%	-19%	-79*	/	/	?
COc1ccccc1NS(=O)(=O)c1cccc(C(=O)N/N=C/c2ccc3c(c2)OCCO3)c1	-15%	-14%	-63*	10%	0%	3%
CCOC(=O)C1CCCN(S(=O)(=O)c2ccc3[nH]c(=O)oc3c2)C1 (configuration not stated)	-13%	-1%	-1	4%[46.1 µM]	-25%[46.1 µM]	/
SMILES	VACV mCherry inh	VACV Venus inh	HCMV inh	LASV entry inh	Marburg entry inh	HCV inh
Cc1cc(-c2ccccc2)nc2[n+]1CCN2C	-22%	-28%	-84*	-20%	-28%	-25%
CCCOc1ccccc1OCC(=O)Nc1ccc(S(=O)(=O)N2CCCC2)cc1	-11%	-1%	-17	-11%	?	10µM*
O=C(Nc1nc2ccc(S(=O)(=O)N3CCCC3)cc2s1)C1CCCCC1	?	?	-62*	-25%	?	?
COc1ccc(CCNc2nc(-c3cccnc3)nc3ccccc23)cc1OC	-7%	?	4	?	8.9µM*	10µM*
COc1ccc(CCNC(=O)CCc2c(C)nc3c4c(C)cc(C)nc4nn3c2C)cc1OC	1%	-5%	1	5%[46.1 µM]	20%[46.1 µM]	/
C[C@H]1[C@@H](NS(=O)(=O)c2cn(C)cn2)CC[C@@]23CCCN2C(=O)CCC[C@@H]13	/	/	-102*	/	/	/
CO[C@H]1[C@H](NC(=O)c2ccsc2)c2ccccc2C12CCN(Cc1cnn(C)c1C)CC2	-13%	-7%	/	/	/	/
COC(=O)CCC(=O)OC1(C)C(=O)C=C2C=C(C3CC3)N(Cc3ccc(OC)cc3)C=C2C1=O (configuration not stated)	-5%	3%	4	/	9%[14.2 µM]	3.5µM*
CC(C)NC(=O)CN1C(=O)c2ccccc2S1(=O)=O	-2%	-16%	-14	12%	?	10%
Cc1cccc(-c2n[nH]c(=S)n2/N=C/c2ccco2)c1	/	/	-22	/	/	13%
CCCCn1c(SCN2C(=O)c3ccccc3C2=O)nc2cc(S(N)(=O)=O)ccc21	/	-13%	-17	1%	?	21%
CCOc1ccc(NC(=O)COc2ccc(C(=O)NCc3cccnc3)cc2OC)cc1	-3%	-10%	4	-3%	-7%	?
Cc1cc(C)c2c(N)c(C(=O)Nc3ncc(C)s3)sc2n1	-2%	-24%	-86*	0.2µM*	0.5µM*	?
COC(=O)/C=C/c1cc(F)ccc1S(=O)(=O)Nc1ccccc1	-4%	-21%	/	/	/	/
